# Assay outcomes from PubChem.
# The list is not random: actives were taken first. Their share in the collection is about 3.5%.
# GPR151 activ = activators of human GPR151, primary screen, cell-based, PathHunter beta-arrestin, luminescence | PathHunter beta-arrestin GPR151 cells | hit rate 1% among 650,000 | activation, % at 11.2 µM | G-protein coupled receptor 151 (Homo sapiens), Q8TDV0; in the data active = activation above about 4.9%;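 note: 0% = median of compound wells and 100% = cells with positive control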
# MITF inh = MITF inhibitors, primary screen, biochemical, AlphaScreen, human. Microphthalmia-associated transcription factor (Homo sapiens), O75030. AlphaScreen MITF homodimerization, bead proximity signal. inhibition, % at 2.6 µM. hit rate 0.91% among 650,000. AID 1259374, 2018; in the data active = inhibition above about 50%;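 note: 0% = vehicle wells with protein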
# TEAD-YAP inh = TEAD-YAP interaction inhibition, primary screen, TEAD-YAP interaction inhibitor project, luminescence, HEK-TIYL cells; inhibition, % at 9.12 µM; hit rate 1.4% among 640,000; TEAD-Gal4/YAP UAS-luciferase luminescence; in the data active = inhibition above about 32%;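 note: 0% = median of test compound wells and 100% = reference inhibitor wells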
# FBW7 activator = FBW7 E3 ligase activators, primary screen, biochemical, AlphaScreen, human; F-box/WD repeat-containing protein 7 (Homo sapiens), Q969H0; AlphaScreen FBW7–phospho-cyclin E peptide binding, activator screen; normalized activity (activation), % at 26.1 µM; hit rate 0.13% among 650,000; AID 1259310, 2017; in the data active = normalized activity above about 1.9%;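 note: purified mutant Fbw7 with reduced substrate affinity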
# GPR151 conf act = GPR151 activators, triplicate retest, confirmation, cell-based, PathHunter beta-arrestin, luminescence; shares compounds with GPR151 activ; GPR151 PathHunter beta-arrestin cells, 90 min; % of EA-reagent control over plate median; activation, % at 11.2 µM; 6,700 tested, under 10 active;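 active = mean percent activation across replicates above the confirmation screen cutoff of 4.91%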
# GPR119 counter = GPR119 activators in beta-arrestin cells, counter-screen for GPR151 activator project, cell-based, PathHunter beta-arrestin, luminescence, triplicate | 90 min; 0 = compound-well median, 100 = enzyme-acceptor control | shares compounds with GPR151 activ | hit rate 0.3% among 6,700 | activation, % at 11.2 µM;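 active = mean percent activation in the counterscreen above 29.09%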;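 note: counterscreen on off-target GPR119 to flag nonselective hits from the GPR151 activator screen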
# Target sequence (Q8TDV5 whole entry, looked up): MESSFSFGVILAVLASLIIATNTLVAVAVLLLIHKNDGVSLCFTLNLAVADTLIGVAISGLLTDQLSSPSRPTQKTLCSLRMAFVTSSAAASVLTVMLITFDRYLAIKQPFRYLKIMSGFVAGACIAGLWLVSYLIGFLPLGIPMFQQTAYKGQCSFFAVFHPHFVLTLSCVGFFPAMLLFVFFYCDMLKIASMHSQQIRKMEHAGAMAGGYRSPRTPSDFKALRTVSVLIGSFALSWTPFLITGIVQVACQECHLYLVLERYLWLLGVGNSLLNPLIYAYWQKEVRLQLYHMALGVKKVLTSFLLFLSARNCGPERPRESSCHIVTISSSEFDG
# Numbers without * were called inactive; x = no result shown.
SMILES,GPR151 activ,MITF inh,TEAD-YAP inh,FBW7 activator,GPR151 conf act,GPR119 counter
COCCCN1C(=O)C(O)=C(C(=O)c2ccco2)C1c1ccc(C(C)(C)C)cc1 (centres undefined),0,19,17,1,x,x
Cc1cc(Nc2ccc(F)cc2F)n2nc(C)nc2n1,1,4,-8,0,x,x
COc1ccc(CN2CCN(C3CCCC(C)C3)CC2)c(OC)c1 (centres undefined),0,33,6,0,x,x
CCOC(=O)c1ccc(N2C(=N)S/C(=C\c3ccc(F)cc3)C2=O)cc1,0,-13,7,0,x,x
Cc1ccc(C(=O)Nc2ccc3oc(-c4cccc5c(Br)cccc45)nc3c2)cc1[N+](=O)[O-],1,2,-1,0,x,x
O=C(O)C1CCCN1C(=O)NC1CCCCC1 (centres undefined),4.9*,12,0,0,0,1
COc1ccc(/C=C2\SC(=O)NC2=Nc2ccccc2)cc1,1,20,-31,0,x,x
COC(=O)C(NC(=O)c1ccc(Cl)cc1)(Nc1nc(C2CC2)cs1)C(F)(F)F (centres undefined),5.2*,14,-4,1,0,-6
CN1CCC(CNS(=O)(=O)CCc2ccccc2)CC1,5.7*,14,2,0,-1,-10
O=C(NNS(=O)(=O)c1ccc2ccccc2c1)c1ccc(Br)cc1,1,4,-6,0,x,x
CCOc1ccc2nc(C(=O)N3CCCCC3)sc2c1,11*,4,-63,0,-1,-4
CCOC(=O)c1ccc(Nc2ncnc3c2cnn3C)cc1,-1,10,-17,0,x,x
COc1ccc(NC(=O)CN2C(=O)COc3ccc(C)cc32)cc1OC,6.0*,6,6,0,1,10
Cc1c(NC(=O)CC(C)C)cccc1-c1nc2ccccc2o1,0,17,-6,0,x,x
COc1cc(/C(C)=N/NC(=O)c2cc(-c3cccc4ccccc34)n[nH]2)ccc1O,0,9,-49,1,x,x
O=S(=O)(c1ccc(Cl)cc1Br)N1CCN(Cc2ccccc2)CC1,6.2*,-2,-6,0,0,-9
CCN(CC)CCNC(=O)C1=C(C)C(=O)OC12CCCCCC2,-1,-5,-10,0,x,x
C/C=C/c1ccc(OCCCNC)c(OC)c1,6.1*,31,-15,0,0,6
CCCCOC(=O)N/N=C/c1cc(C)ccc1O,1,-13,-21,0,x,x
Cc1ccc2c(c1)N(C(=O)CCC(=O)NCCCN(C)C1CCCCC1)CCO2,0,4,2,0,x,x
CCOc1ccccc1CNc1sc2c(c1C(=O)Nc1ccc(OC)cc1OC)CCC2,11*,15,1,0,2,11
Cc1ccc(-c2cncc(-c3cc(Nc4ncccn4)nc(C)n3)c2)cc1,-1,42,1,0,x,x
O=C(Nc1ccc(Br)cc1)c1ccc([N+](=O)[O-])o1,1,10,9,0,x,x
O=C(Nc1cccc(C(F)(F)F)c1)C1C2CC3OC(=O)C1C3C2 (centres undefined),6.3*,1,-2,0,1,15
Cc1ccc(N2CC(NC(=O)C3CCCC3)CC2=O)cc1C (centres undefined),5.5*,-15,6,0,1,6
SMILES,GPR151 activ,MITF inh,TEAD-YAP inh,FBW7 activator,GPR151 conf act,GPR119 counter
CC(=O)c1ccc(NC(=O)c2ccccc2NS(=O)(=O)c2ccc(C)cc2)cc1,2,-1,14,0,x,x
CCCOc1ccc(C2C(C(=O)OCCOc3ccccc3)=C(C)NC3=C2C(=O)CC(c2ccccc2)C3)cc1 (centres undefined),0,-6,5,0,x,x
O=C(Nc1ccc(-c2cn[nH]c2)cc1)OCc1ccccc1,-1,0,-14,0,x,x
CC1(C)C(=O)Nc2ccccc2N1C(=O)COC(=O)c1ccc([N+](=O)[O-])o1,5.7*,-3,3,0,-1,1
CCOC(=O)c1ccc2c(c1)sc(=NC(=O)C(C)(C)C)n2C,6.5*,-16,61*,0,0,0
Cc1c(C(=O)N2CC(C)CC(C)C2)sc2ncn(Cc3ccccc3F)c(=O)c12 (centres undefined),0,12,6,0,x,x
O=C(NCc1nnc(SCc2ccccc2Cl)o1)c1ccccc1,-1,-7,-6,0,x,x
COC(=O)C(Cc1cc(Cl)ccc1Cl)SC#N (centres undefined),9.7*,23,-3,0,-1,-12
O=C(Cc1n[nH]c(=O)c2ccccc12)Nc1ccccn1,5.4*,7,0,0,0,-7
Fc1cccc(-c2cnn3c(NCCc4cccnc4)ccnc23)c1,4,7,17,0,x,x
O=c1c2sc3ccc([N+](=O)[O-])cc3c2[nH]c(=S)n1Cc1ccccn1,8.8*,6,2,0,-1,-8
Cc1c(Cl)cccc1-n1nc(C)c2ccccc2c1=O,-2,-7,3,0,x,x
CCOC(=O)CSc1nnc(CSc2ncccn2)n1-c1ccccc1,11*,9,-6,0,1,4
N#C/C(=C/c1cn(CC(=O)O)c2ccccc12)C(=O)Nc1ccc(Cl)cc1,8.5*,3,11,0,-1,-5
Fc1ccc(OCc2nn3c(-c4ccncc4)nnc3s2)cc1,6.1*,3,7,-1,0,-6
CCN(CC)CCNC(=O)CN1CC(=O)N2CCCC2C1=O (centres undefined),5.9*,4,-3,0,0,5
COc1ccccc1C1N(c2cc(Cl)ccc2OC)C(=O)C2CCCN21 (centres undefined),6.8*,4,1,0,-1,-8
CCN(CC)CCCCCCn1c(C)cc(=O)n(C)c1=O,0,36,-1,0,x,x
O=C(NNS(=O)(=O)c1ccc(Br)cc1)c1ccccc1,5.4*,7,6,1,0,-8
CN(CC(=O)NN)S(=O)(=O)c1ccc(Cl)cc1,6.3*,5,-9,0,1,10
COCC(C)NCC(O)COc1cc(Cl)ccc1Cl (centres undefined),14*,18,2,0,1,7
Nc1cc(C(=O)c2ccc(O)c(N)c2)ccc1O,0,20,-4,0,x,x
COc1ccc(-n2nnc3c(N4CCN(C(=O)CC5CCCCC5)CC4)ncnc32)cc1,2,1,-3,0,x,x
COc1ccc(OC)c(CN2CCc3nnc(CNC(=O)C4CCCN(C)C4)n3CC2)c1 (centres undefined),-1,10,0,0,x,x
